TAG inh = inhibitors of triacylglycerol accumulation. H9c2 cells, Nile Red lipid (TAG) fluorescence; cells loaded with 200 µM oleic acid. inhibition, % at 12.5 µM. hit rate 0.66% among 230,000. AID 651582;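 active means pattern-corrected inhibition of lipid staining of at least 50% with the nuclear-stain viability signal not falling by more than 50%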;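 further: 0% = DMSO wells and 100% = triacsin C control wells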
Gli-Sufu block = antagonists of Gli-Sufu signaling. Sufu-KO-LIGHT fibroblasts, Gli luciferase reporter luminescence. hit rate 0.74% among 340,000. inhibition, % at 5 µM;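 active means inhibition above about 55%, limit read from the data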;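 further: 0% = DMSO-treated cells and 100% = wells with medium but no cells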
NR2F2 inh = inhibitors of human COUP-TFII (NR2F2). AID 686940. P24468. inhibition, % at 8.6 µM. HEK293T NGFI-A luciferase reporter, luminescence. hit rate 0.7% among 370,000;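 active means inhibition above a per-plate cutoff, mean inhibition of test wells between control levels plus 3 SD, cut at about 38% in these data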;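 further: cells cotransfected with COUP-TFII expression vector driving the NGFI-A reporter; 0% = median of COUP-TF2 test wells and 100% = reporter-only cells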
Target sequence (P24468 whole entry, looked up): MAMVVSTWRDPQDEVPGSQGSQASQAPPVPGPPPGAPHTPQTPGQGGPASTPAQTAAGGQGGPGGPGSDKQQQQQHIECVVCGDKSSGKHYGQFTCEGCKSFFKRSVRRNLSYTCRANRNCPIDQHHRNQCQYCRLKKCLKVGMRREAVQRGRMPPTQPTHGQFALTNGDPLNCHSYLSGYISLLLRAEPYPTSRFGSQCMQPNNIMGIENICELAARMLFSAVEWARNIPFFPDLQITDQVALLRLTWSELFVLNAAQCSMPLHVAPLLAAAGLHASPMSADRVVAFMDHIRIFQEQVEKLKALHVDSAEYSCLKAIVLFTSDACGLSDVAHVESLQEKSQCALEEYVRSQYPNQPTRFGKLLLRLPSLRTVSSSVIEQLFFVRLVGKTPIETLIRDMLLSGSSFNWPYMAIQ
697 NFkB inh = inhibitors of the PMA/ionomycin-induced NF-kB reporter in 697 B cells; 697 B-cell NF-kB luciferase reporter, 16 h; inhibition, % at 4 µM; hit rate 0.33% among 330,000; AID 435022; in the data active means inhibition above about 35%
Cardio protect = protects H9c2 cardiomyocytes from peroxide injury; H2O2 injury protection, ATPLite, 2 h; protection from H2O2 cell death, % at 20 µM; hit rate 0.63% among 360,000; AID 588492;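 active means compounds giving at least 50% protection of heart cells from peroxide-induced death in the single-dose screen, raw or plate-pattern-corrected value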;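 further: 0% = DMSO wells with peroxide and 100% = DMSO wells without peroxide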
Jurkat NFkB inh = lowers PMA/ionomycin-induced NF-kB signal in Jurkat cells; PMA/ionomycin-induced NF-kB luciferase reporter, luminescence; inhibition, % at 4 µM; hit rate 0.53% among 330,000; AID 435003; in the data active means inhibition above about 50%
Gli-Sufu confirm = Gli-SUFU antagonism confirmation, single concentration; Sufu-KO-LIGHT cells, Gli luciferase reporter, luminescence; inhibition, % at 5 µM; hit rate 40% among 2,500; AID 602428; shares compounds with Gli-Sufu block;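 active means mean inhibition at 5 µM reaching about 45%, limit read from the data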;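 further: plate controls were DMSO-treated cells for no effect and wells lacking cells for full effect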
SufuKO cytotox = cytotoxicity counter-screen for Gli-SUFU antagonists | shares compounds with Gli-Sufu block | Sufu-KO-LIGHT cells cytotoxicity, ATP luminescence | cytotoxicity, % at 5 µM | hit rate 32% among 2,500 | AID 651994;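 active means mean cytotoxicity at 5 µM above about 25%, limit read from the data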;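 further: cells exposed to compound overnight for roughly 16 to 18 hours; plate controls were DMSO wells with cells for no effect and medium without cells for full effect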
Wnt3a counter = counter-screen for Gli-SUFU antagonists: Wnt3a reporter inhibition | shares compounds with Gli-Sufu block | Wnt-LIGHT cells, Wnt3a-driven luciferase reporter, luminescence | inhibition, % at 6.25 µM | hit rate 20% among 2,500 | AID 651995;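 active means mean inhibition above about 25%, limit read from the data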
An asterisk follows results filed as active; / = no result given. Most compounds without a hit are left out; they make up all but 2.6% or so of the library.

SMILES	TAG inh	Gli-Sufu block	NR2F2 inh	697 NFkB inh	Cardio protect	Jurkat NFkB inh	Gli-Sufu confirm	SufuKO cytotox	Wnt3a counter
Cc1ccc(-c2nc3sc4c(N)ncnc4c3c3c2CCCC3)cc1	/	54.9	7.1	24.6	-4.0	15.2	27.8	-14.2	25.4*
CN(C)c1ccc(C(=O)N2CCNC(=O)C2CC(=O)Nc2ccc(F)cc2)cc1 (stereo not drawn)	-8.3	95.3*	4.4	3.9	-0.2	13.2	16.6	3.0	-6.1
CSc1ccccc1-c1nnc(-c2ccc(C)cc2)o1	-5.3	-74.9	-37.4	-101.6	-30.5	-101.7	/	/	/
COc1cccc(CN2CCN(S(=O)(=O)c3ccc(Br)cc3)CC2)c1	/	6.6	-7.9	1.9	-12.9	1.5	/	/	/
CCOc1ccc(C2=Nn3cnnc3SC2)cc1	/	99.1*	8.8	3.7	-6.4	9.1	14.2	20.1	27.3*
COc1ccc(CCNC(=O)c2ccc(CS(=O)(=O)c3ccc(C)cc3)o2)cc1OC	-15.6	7.9	19.5	-3.4	6.3	-2.7	/	/	/
C/C(N)=C(/C#N)C(=O)COC(=O)c1ccncc1	0.6	95.1*	7.9	-0.3	1.8	-8.6	8.1	21.6	-3.7
O=C(O)Cn1cccc1C(=O)c1ccccc1	/	95.9*	/	18.9	5.3	-10.4	9.2	3.6	-14.5
COc1ccc(NS(=O)(=O)c2cccs2)cc1S(=O)(=O)N1CCOCC1	/	-14.1	0.9	-4.1	3.5	-1.1	/	/	/
CN1/C(=C\C(=O)c2cncc(Br)c2)C(C)(C)c2ccccc21	-28.5	65.9*	23.7	-46.0	-11.8	10.4	69.5*	36.7*	15.0
Brc1ccc(N2O[C@H]3C=C[C@@H]2C3)nc1	/	/	4.0	/	/	/	/	/	/
CC(NCC(O)COc1ccc(Br)cc1)c1ccccc1 (stereo not drawn)	/	58.4*	-20.8	7.1	9.8	1.4	14.3	1.6	-36.8
COc1ccc(N(CC(=O)NCCSCc2ccc(C)cc2)S(=O)(=O)c2ccccc2)cc1	-8.5	95.1*	-38.1	-35.2	10.6	18.6	17.3	5.8	-20.4
COc1ccc(CNC(=O)CSc2nnc3c(n2)[nH]c2ccc(OC)cc23)cc1	/	-2.5	-7.0	2.4	-1.6	10.6	/	/	/
Cc1ccc(CNC(=O)c2ccc3c(=O)c(O)c(-c4ccc(C)cc4)[nH]c3c2)cc1	-3.2	65.8*	5.2	-13.8	59.2*	39.1	63.0*	11.6	70.1*
O=C(Cn1nnc(-c2ccccc2)n1)N/N=C/c1cccc([N+](=O)[O-])c1	/	50.4	1.2	-2.9	-11.2	22.0	20.9	0.4	-3.8
COC(=O)C1=C(C)N(Cc2cccc(C(F)(F)F)c2)C(=NCc2cc(OC)c(OC)c(OC)c2)NC1c1cccc(C(F)(F)F)c1 (stereo not drawn)	/	/	3.5	/	/	/	/	/	/
FC(F)(F)c1ccc(N2CCN(c3cc(-c4ccccc4)nc4ncnn34)CC2)nc1	/	57.2*	12.5	-9.8	-17.2	20.3	49.3*	9.8	-64.0
O=C1CN(C(=O)NCCC(=O)NC2CCCCC2)c2ccccc2N1	/	-15.7	2.0	4.7	-2.5	-11.2	/	/	/
Cc1ccc(-n2c(SCC(=O)c3ccc(F)cc3)nnc2-c2cccnc2)cc1	/	/	5.5	/	/	/	/	/	/
O=C(N/N=C/c1ccccc1O)c1cccc(C(F)(F)F)c1	/	66.1*	-13.2	-1.0	16.8	41.6	61.8*	35.7*	57.8*
CCOC(=O)C1=C(C)NC(C)=C(C(=O)OCC)C1C	-12.2	53.2	-1.3	25.7	-5.7	-3.2	14.6	0.9	11.2
CCN(CC)c1ccc(N=Cc2cc(Br)ccc2O)cc1	12.1	2.4	11.4	-7.6	-5.0	5.5	/	/	/
COc1ccc(/C=N/Nc2ncnc(Cl)c2N)cc1OC	/	-9.2	3.2	13.3	-6.7	-1.4	/	/	/
C#CCN1CC(N(C)CCOC(=O)c2ccc(F)cc2)CS1(=O)=O (stereo not drawn)	/	/	-3.2	/	/	/	/	/	/
SMILES	TAG inh	Gli-Sufu block	NR2F2 inh	697 NFkB inh	Cardio protect	Jurkat NFkB inh	Gli-Sufu confirm	SufuKO cytotox	Wnt3a counter
COc1ccc(S(=O)(=O)NC2CC(C)(C)NC(C)(C)C2)cc1C(C)C	13.1	51.4	-6.4	2.2	0.5	-1.0	16.5	11.2	-18.2
C[N+]1(CC(=O)OC2CCCCCCCCCCC2)CCCC1	-8.1	64.6*	-14.2	-6.9	-8.6	-2.2	55.9*	29.4*	-30.5
O=C(N[C@@H](Cc1cccnc1)C(=O)N1CCC[C@H]1C(=O)NC1CCCC1)c1cccs1	/	/	5.4	/	/	/	/	/	/
O[C@H](COc1ccc(OC(F)(F)F)cc1)CN1CCC(C(O)(c2ccccc2)c2ccccc2)CC1	/	/	9.3	/	/	/	/	/	/
CCCCN1C[C@@H](COCc2ccccc2)Oc2cccc(F)c2S1(=O)=O	/	/	15.5	/	/	/	/	/	/
CCOC(=O)C1=NOC(C(=O)NC2CCCC2)(C(=O)C2CC2)C1 (stereo not drawn)	/	/	-6.7	/	/	/	/	/	/
O=S(=O)(c1ccc(Br)cc1)c1nc(-c2ccco2)oc1NCC1CCCO1 (stereo not drawn)	-6.8	61.8*	15.9	28.9	-1.4	13.8	20.6	15.0	6.4
COc1ccc(NC(=O)c2cccc3c(-c4cccnc4)coc23)cc1	-10.6	/	-13.6	/	5.3	/	/	/	/
CCN(CC)S(=O)(=O)c1ccc(S(=O)(=O)Nc2c(C)nn(C)c2C)cc1	-6.5	65.5*	37.0	-60.3	-24.9	32.1	54.3*	18.2	25.4*
O=C(Cc1ccc(Cl)cc1)N1CCN(c2ccccc2)CC1	/	52.5	-5.3	-30.5	1.1	-0.2	23.3	13.0	-40.2
COc1ccc(-n2c(SCC(=O)NC3CCCCCC3)nnc2-c2ccncc2)cc1	/	/	5.9	/	/	/	/	/	/
Cn1cc(CNCc2ccccc2OCC(O)CN2CCc3ccccc3C2)cn1 (stereo not drawn)	-15.5	55.5*	13.4	9.1	10.0	1.3	28.7	8.5	-15.2
CC1(C)Cc2ccccc2C2=C(C(=O)N3CCCCCC3)C(=O)C(=O)N21	-6.2	72.5*	14.2	-2.5	-3.4	-0.1	11.8	11.0	-5.6
N#Cc1c(-c2ccccc2)cc(C2CC2)nc1N	-19.5	50.3	-8.1	-24.1	-4.8	-21.4	21.6	23.6	-14.5
CCC(C)CNC(=O)CN1C(=O)C2CCCCN2C(=O)c2ccccc21 (stereo not drawn)	/	/	2.9	/	/	/	/	/	/
O=C(N/N=C/c1ccncc1)C12CC3CC(CC(C3)C1)C2	0.0	57.6*	-7.0	7.0	-3.3	-2.1	20.8	6.0	-18.4
CCN(CC)C(=O)c1oc(=O)c2ccccc2c1-c1ccc(C)cc1	/	/	6.7	/	/	/	/	/	/
Cc1cccc(NC(=O)NCCc2c[nH]c3ccccc23)c1	-26.7	59.6*	-10.4	-93.3	-6.9	-25.3	6.5	10.9	-14.1
C[C@@H]1CN(c2ccc(N3CCN(C(=O)OC(C)(C)C)C[C@@H]3C)cc2C#N)CCN1Cc1ccccc1	/	/	3.6	/	/	/	/	/	/
